# Compounds without any hit were thinned out: in the full panel of roughly 79,000, 15% have a hit. Unmarked numbers belong to inactive results. Activity calls are given as the source filed them. Cut-off read from the data, not from the text of the source: active = growth inhibition above about 70%; inactive = the rest.
# Tests used:
# [1] = NCI Yeast Anticancer Drug Screen. Data for the rad52 strain (AID 147);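 note: 0% = growth of vehicle-treated control cultures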; settings: S. cerevisiae rad52 mutant growth inhibition, active compounds read high
# How it was run: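 Vehicle-treated cultures served as the reference for growth inhibition of compound-exposed yeast bearing a DNA repair mutation.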
# [2] = NCI Yeast Anticancer Drug Screen. Data for the wt1 strain (AID 149);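 note: 0% = growth of vehicle-treated wt1 cultures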; settings: S. cerevisiae wt1 strain (SPY 50644) growth inhibition, active compounds read high
# How it was run: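 Yeast wt1 strain exposed to compounds; growth inhibition measured relative to vehicle-treated controls.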
# [3] = NCI Yeast Anticancer Drug Screen. Data for the rad50EPP+ strain (AID 151);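 note: 0% = growth of vehicle-treated control cultures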; settings: S. cerevisiae rad50 mutant strain, active compounds read high
# How it was run: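 In this screen, rad50EPP+ yeast were exposed to compounds. Growth inhibition was scored against vehicle-treated controls.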
# [4] = NCI Yeast Anticancer Drug Screen. Data for the mgt1 strain (AID 153); settings: S. cerevisiae mgt1 mutant growth inhibition, active compounds read high
# How it was run: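 mgt1 strain exposed; growth vs vehicle control recorded as inhibition.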
# [5] = NCI Yeast Anticancer Drug Screen. Data for the rad50 strain (AID 155);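 note: 0% = growth of vehicle-only cultures of the same strain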; settings: S. cerevisiae rad50 strain growth inhibition, active compounds read high
# How it was run: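 Yeast carrying a defined DNA repair defect were exposed to test compounds, and growth was compared with vehicle-treated controls to give percent inhibition.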
# [6] = NCI Yeast Anticancer Drug Screen. Data for the mec2-1 strain (AID 157); settings: S. cerevisiae mec2-1 strain, active compounds read high
# How it was run: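 Vehicle-treated cultures served as reference for growth inhibition of compound-exposed mec2-1 yeast.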
# [7] = NCI Yeast Anticancer Drug Screen. Data for the rad14 strain (AID 159);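 note: 0% = growth of vehicle-treated control cultures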; settings: S. cerevisiae rad14 strain growth inhibition, active compounds read high
# How it was run: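 Yeast cells carrying a defined DNA-repair defect were exposed to compounds, and growth inhibition was calculated relative to vehicle-treated control cultures.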
# [8] = NCI Yeast Anticancer Drug Screen. Data for the sgs1 mgt1 strain (AID 161);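 note: 0% = growth of cultures given vehicle only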; settings: S. cerevisiae sgs1 mgt1 strain, active compounds read high
# How it was run: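 Test agents were incubated with a DNA-repair-mutant yeast strain. Growth was then read and compared against vehicle-treated controls.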
# [9] = NCI Yeast Anticancer Drug Screen. Data for the cln2 rad14 strain (AID 165);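 note: 0% = growth equal to vehicle treated cultures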; settings: S. cerevisiae cln2 rad14 strain, active compounds read high
# How it was run: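 Each compound was tested on cln2 rad14 yeast. Inhibition of growth was calculated against vehicle-exposed controls.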
# [10] = NCI Yeast Anticancer Drug Screen. Data for the bub3 strain (AID 167); settings: S. cerevisiae bub3 mutant strain, active compounds read high
# How it was run: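 Compounds were applied to a genetically altered yeast strain carrying a cell-cycle control defect. Growth inhibition was scored against vehicle-treated controls.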
# [11] = NCI Yeast Anticancer Drug Screen. Data for the wt2 strain (AID 169);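 note: 0% = growth of vehicle-treated yeast cultures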; settings: S. cerevisiae wt2 strain growth inhibition, active compounds read high
# How it was run: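 Inhibition of yeast growth was determined after compound treatment, normalised to controls receiving only vehicle.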
# [12] = NCI Yeast Anticancer Drug Screen. Data for the mlh1 strain (AID 171);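 note: 0% = growth of vehicle-treated control cultures of the same strain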; settings: S. cerevisiae mlh1 strain growth inhibition, active compounds read high
# How it was run: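 Vehicle-normalised growth inhibition of a repair- or checkpoint-altered yeast strain following compound treatment.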
# [13] = NCI Yeast Anticancer Drug Screen. Data for the sgs1 strain (AID 173);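 note: 0% = growth of vehicle-only control cultures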; settings: S. cerevisiae sgs1 mutant, active compounds read high
# How it was run: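 Screen format: yeast with repair or checkpoint alterations, compound exposure, growth read relative to vehicle.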
# [14] = NCI Yeast Anticancer Drug Screen. Data for the mlh1 rad18 strain (AID 175); settings: S. cerevisiae mlh1 rad18 strain growth inhibition, active compounds read high
# How it was run: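 Vehicle-treated cultures served as the reference for growth inhibition in a yeast strain carrying DNA damage repair alterations exposed to each compound.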
# [15] = NCI Yeast Anticancer Drug Screen. Data for the rad18 strain (AID 177); settings: S. cerevisiae rad18 mutant growth inhibition, active compounds read high
# How it was run: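 Test articles were incubated with altered yeast defective in DNA damage repair. Results are given as inhibition of growth versus vehicle.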
# [16] = at 5.0 µM (retest, dose inferred, filed as 0.5)
# [17] = at 50.0 µM (retest, dose inferred, filed as 5.0)
structure (smiles),measurement,setting,value
O=C(O)c1ccccc1-c1ccccc1C(=O)Nc1ccc2c(c1)Cc1ccccc1-2,growth inhibition,[1]; at 1.2 µM,2%
same,growth inhibition,[1]; at 3.7 µM,5%
same,growth inhibition,[1]; at 11.0 µM,12%
same,growth inhibition,[1]; at 33.0 µM,51%
same,growth inhibition,[1]; at 100.0 µM,90% (active)
same,growth inhibition,[2]; at 1.2 µM,5%
same,growth inhibition,[2]; at 3.7 µM,7%
same,growth inhibition,[2]; at 11.0 µM,16%
same,growth inhibition,[2]; at 33.0 µM,47%
same,growth inhibition,[2]; at 100.0 µM,90% (active)
same,growth inhibition,[3]; at 1.2 µM,-2%
same,growth inhibition,[3]; at 3.7 µM,2%
same,growth inhibition,[3]; at 11.0 µM,3%
same,growth inhibition,[3]; at 33.0 µM,10%
same,growth inhibition,[3]; at 100.0 µM,25%
same,growth inhibition,[4]; at 1.2 µM,5%
same,growth inhibition,[4]; at 3.7 µM,7%
same,growth inhibition,[4]; at 11.0 µM,19%
same,growth inhibition,[4]; at 33.0 µM,65%
same,growth inhibition,[4]; at 100.0 µM,98% (active)
same,growth inhibition,[5]; at 1.2 µM,6%
same,growth inhibition,[5]; at 3.7 µM,6%
same,growth inhibition,[5]; [16],0%
same,growth inhibition,[5]; at 11.0 µM,23%
same,growth inhibition,[5]; at 33.0 µM,49%
same,growth inhibition,[5]; [17],37%
same,growth inhibition,[5]; at 50.0 µM,71.2% (active)
same,growth inhibition,[5]; at 100.0 µM,88% (active)
same,growth inhibition,[6]; at 1.2 µM,8%
same,growth inhibition,[6]; at 3.7 µM,14%
same,growth inhibition,[6]; [16],4%
same,growth inhibition,[6]; at 11.0 µM,22%
same,growth inhibition,[6]; at 33.0 µM,64%
same,growth inhibition,[6]; [17],23%
same,growth inhibition,[6]; at 50.0 µM,73.5% (active)
same,growth inhibition,[6]; at 100.0 µM,99% (active)
same,growth inhibition,[7]; at 1.2 µM,7%
same,growth inhibition,[7]; at 3.7 µM,9%
same,growth inhibition,[7]; at 11.0 µM,21%
same,growth inhibition,[7]; at 33.0 µM,71% (active)
same,growth inhibition,[7]; at 100.0 µM,97% (active)
same,growth inhibition,[8]; [16],-7%
same,growth inhibition,[8]; [17],17%
same,growth inhibition,[8]; at 50.0 µM,62.6%
same,growth inhibition,[9]; [16],-27%
same,growth inhibition,[9]; [17],46%
same,growth inhibition,[9]; at 50.0 µM,92.3% (active)
same,growth inhibition,[10]; at 1.2 µM,4%
same,growth inhibition,[10]; at 3.7 µM,7%
same,growth inhibition,[10]; [16],-24%
same,growth inhibition,[10]; at 11.0 µM,27%
same,growth inhibition,[10]; at 33.0 µM,67%
same,growth inhibition,[10]; [17],22%
same,growth inhibition,[10]; at 50.0 µM,83.2% (active)
same,growth inhibition,[10]; at 100.0 µM,96% (active)
same,growth inhibition,[11]; at 1.2 µM,3%
same,growth inhibition,[11]; at 3.7 µM,7%
same,growth inhibition,[11]; at 11.0 µM,16%
same,growth inhibition,[11]; at 33.0 µM,59%
same,growth inhibition,[11]; at 100.0 µM,96% (active)
same,growth inhibition,[12]; at 1.2 µM,7%
same,growth inhibition,[12]; at 3.7 µM,12%
same,growth inhibition,[12]; at 11.0 µM,22%
same,growth inhibition,[12]; at 33.0 µM,51%
same,growth inhibition,[12]; at 100.0 µM,97% (active)
same,growth inhibition,[13]; at 1.2 µM,1%
same,growth inhibition,[13]; at 3.7 µM,6%
same,growth inhibition,[13]; at 11.0 µM,17%
same,growth inhibition,[13]; at 33.0 µM,59%
same,growth inhibition,[13]; at 100.0 µM,94% (active)
same,growth inhibition,[14]; [16],6%
same,growth inhibition,[14]; [17],54%
same,growth inhibition,[14]; at 50.0 µM,76.5% (active)
same,growth inhibition,[15]; at 1.2 µM,4%
same,growth inhibition,[15]; at 3.7 µM,7%
same,growth inhibition,[15]; at 11.0 µM,17%
same,growth inhibition,[15]; at 33.0 µM,49%
same,growth inhibition,[15]; at 100.0 µM,90% (active)
C#CCCCc1ccccc1,growth inhibition,[1]; at 1.2 µM,-67%
same,growth inhibition,[1]; at 3.7 µM,-68%
same,growth inhibition,[1]; at 11.0 µM,-68%
same,growth inhibition,[1]; at 33.0 µM,-43%
same,growth inhibition,[1]; at 100.0 µM,66%
same,growth inhibition,[2]; at 1.2 µM,-29%
same,growth inhibition,[2]; at 3.7 µM,-24%
same,growth inhibition,[2]; at 11.0 µM,-28%
same,growth inhibition,[2]; at 33.0 µM,-9%
same,growth inhibition,[2]; at 100.0 µM,57%
same,growth inhibition,[3]; at 1.2 µM,-65%
same,growth inhibition,[3]; at 3.7 µM,-72%
same,growth inhibition,[3]; at 11.0 µM,-55%
same,growth inhibition,[3]; at 33.0 µM,23%
same,growth inhibition,[3]; at 100.0 µM,67%
same,growth inhibition,[4]; at 1.2 µM,-19%
same,growth inhibition,[4]; at 3.7 µM,-14%
same,growth inhibition,[4]; at 11.0 µM,-7%
same,growth inhibition,[4]; at 33.0 µM,16%
same,growth inhibition,[4]; at 100.0 µM,91% (active)
same,growth inhibition,[5]; at 1.2 µM,-48%
same,growth inhibition,[5]; at 3.7 µM,-45%
same,growth inhibition,[5]; [16],-13%
same,growth inhibition,[5]; at 11.0 µM,-36%
same,growth inhibition,[5]; at 33.0 µM,-24%
same,growth inhibition,[5]; [17],37%
same,growth inhibition,[5]; at 50.0 µM,24.1%
same,growth inhibition,[5]; at 100.0 µM,65%
same,growth inhibition,[6]; at 1.2 µM,-21%
same,growth inhibition,[6]; at 3.7 µM,-12%
same,growth inhibition,[6]; [16],-13%
same,growth inhibition,[6]; at 11.0 µM,-41%
same,growth inhibition,[6]; at 33.0 µM,31%
same,growth inhibition,[6]; [17],18%
same,growth inhibition,[6]; at 50.0 µM,47.4%
same,growth inhibition,[6]; at 100.0 µM,98% (active)
same,growth inhibition,[7]; at 1.2 µM,-36%
same,growth inhibition,[7]; at 3.7 µM,-39%
same,growth inhibition,[7]; at 11.0 µM,-31%
same,growth inhibition,[7]; at 33.0 µM,-17%
same,growth inhibition,[7]; at 100.0 µM,94% (active)
same,growth inhibition,[8]; [16],-9%
same,growth inhibition,[8]; [17],15%
same,growth inhibition,[8]; at 50.0 µM,63.6%
same,growth inhibition,[9]; [16],17%
same,growth inhibition,[9]; [17],37%
same,growth inhibition,[9]; at 50.0 µM,18.1%
same,growth inhibition,[10]; at 1.2 µM,-31%
same,growth inhibition,[10]; at 3.7 µM,-33%
same,growth inhibition,[10]; [16],0%
same,growth inhibition,[10]; at 11.0 µM,-25%
same,growth inhibition,[10]; at 33.0 µM,2%
same,growth inhibition,[10]; [17],79% (active)
same,growth inhibition,[10]; at 50.0 µM,39.9%
same,growth inhibition,[10]; at 100.0 µM,97% (active)
same,growth inhibition,[11]; at 1.2 µM,-52%
same,growth inhibition,[11]; at 3.7 µM,-55%
same,growth inhibition,[11]; at 11.0 µM,-54%
same,growth inhibition,[11]; at 33.0 µM,-31%
same,growth inhibition,[11]; at 100.0 µM,14%
same,growth inhibition,[12]; at 1.2 µM,-20%
same,growth inhibition,[12]; at 3.7 µM,-22%
same,growth inhibition,[12]; at 11.0 µM,-26%
same,growth inhibition,[12]; at 33.0 µM,19%
same,growth inhibition,[12]; at 100.0 µM,98% (active)
same,growth inhibition,[13]; at 1.2 µM,-48%
same,growth inhibition,[13]; at 3.7 µM,-61%
same,growth inhibition,[13]; at 11.0 µM,-56%
same,growth inhibition,[13]; at 33.0 µM,-12%
same,growth inhibition,[13]; at 100.0 µM,89% (active)
same,growth inhibition,[14]; [16],15%
same,growth inhibition,[14]; [17],70% (active)
same,growth inhibition,[14]; at 50.0 µM,26.7%
same,growth inhibition,[15]; at 1.2 µM,-56%
same,growth inhibition,[15]; at 3.7 µM,-49%
same,growth inhibition,[15]; at 11.0 µM,-58%
same,growth inhibition,[15]; at 33.0 µM,-28%
same,growth inhibition,[15]; at 100.0 µM,65%

# From PubChem BioAssay (NCI)
